Laboratory results from the supplement of paper PMC11732987, “Enantioselective OTUD7B fragment discovery through chemoproteomics screening and high-throughput optimisation” (Communications Chemistry, 2025).

How the values were obtained:
Assay in all cases: log2 ratio of Biotin-Ahx-Ub-VS probe labelling (fragment/DMSO); higher = less target engagement (more negative = stronger competition), active = hit call of the paper (q ≤ 0.05, log2 ratio ≤ -1)
Details in all cases: compound concentration: 200 uM; treatment time: 3 h
USP19 = molecular target: T1, USP19 (UniProt O94966)
T1 sequence (whole entry): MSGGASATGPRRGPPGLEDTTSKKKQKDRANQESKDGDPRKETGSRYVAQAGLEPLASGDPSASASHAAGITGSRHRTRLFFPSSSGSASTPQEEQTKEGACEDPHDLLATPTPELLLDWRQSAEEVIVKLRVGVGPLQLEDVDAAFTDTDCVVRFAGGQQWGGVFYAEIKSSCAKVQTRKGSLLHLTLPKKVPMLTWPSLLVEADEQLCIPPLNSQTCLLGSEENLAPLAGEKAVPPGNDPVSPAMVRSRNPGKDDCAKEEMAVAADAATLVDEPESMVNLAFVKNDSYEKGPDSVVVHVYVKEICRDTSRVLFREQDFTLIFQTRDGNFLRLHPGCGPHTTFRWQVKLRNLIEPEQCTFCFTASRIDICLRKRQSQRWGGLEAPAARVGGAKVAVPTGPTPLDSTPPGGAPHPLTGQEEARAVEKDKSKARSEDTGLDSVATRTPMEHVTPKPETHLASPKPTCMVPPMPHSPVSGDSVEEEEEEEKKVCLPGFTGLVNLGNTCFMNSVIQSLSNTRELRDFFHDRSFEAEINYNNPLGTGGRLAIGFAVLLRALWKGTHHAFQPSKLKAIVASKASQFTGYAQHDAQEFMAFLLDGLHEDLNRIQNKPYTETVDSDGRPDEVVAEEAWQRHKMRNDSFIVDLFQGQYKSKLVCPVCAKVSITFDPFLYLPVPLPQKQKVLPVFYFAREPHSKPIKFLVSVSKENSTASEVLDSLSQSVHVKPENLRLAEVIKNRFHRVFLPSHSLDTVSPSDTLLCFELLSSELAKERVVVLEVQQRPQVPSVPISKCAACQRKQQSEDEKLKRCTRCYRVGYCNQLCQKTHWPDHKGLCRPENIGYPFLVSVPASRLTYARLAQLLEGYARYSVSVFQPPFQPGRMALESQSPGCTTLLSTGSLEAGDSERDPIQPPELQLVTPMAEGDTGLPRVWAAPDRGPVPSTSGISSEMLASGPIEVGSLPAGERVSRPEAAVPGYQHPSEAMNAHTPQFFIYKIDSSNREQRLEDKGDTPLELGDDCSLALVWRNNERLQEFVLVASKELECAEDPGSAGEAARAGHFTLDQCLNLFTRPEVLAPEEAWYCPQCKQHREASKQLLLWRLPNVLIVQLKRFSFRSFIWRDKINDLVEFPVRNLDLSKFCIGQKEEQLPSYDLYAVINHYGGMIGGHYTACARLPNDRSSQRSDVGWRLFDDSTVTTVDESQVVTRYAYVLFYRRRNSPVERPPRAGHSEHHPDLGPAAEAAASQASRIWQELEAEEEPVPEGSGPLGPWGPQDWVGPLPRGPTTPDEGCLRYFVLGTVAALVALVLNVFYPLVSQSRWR
How it was run: (§1)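 Labelled DUBs from HEK293T lysate were NeutrAvidin-enriched, digested with LysC and trypsin, and run by diaPASEF LC-MS/MS. Before that, each 495 µg sample in Tris/CHAPS/IGEPAL buffer with protease inhibitors was treated in triplicate with fragment at 200 µM or vehicle for 3 h, then with Biotin-Ahx-Ub-VS at 0.5 µM final for 1 h. Values are average log2 ratios of fragment over vehicle by unpaired t-test, based on global-median-normalised Spectronaut label-free quantities from proteins with ≥2 unique peptides.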

USP22 = molecular target: T2, USP22 (UniProt Q9UPT9)
T2 sequence (whole entry): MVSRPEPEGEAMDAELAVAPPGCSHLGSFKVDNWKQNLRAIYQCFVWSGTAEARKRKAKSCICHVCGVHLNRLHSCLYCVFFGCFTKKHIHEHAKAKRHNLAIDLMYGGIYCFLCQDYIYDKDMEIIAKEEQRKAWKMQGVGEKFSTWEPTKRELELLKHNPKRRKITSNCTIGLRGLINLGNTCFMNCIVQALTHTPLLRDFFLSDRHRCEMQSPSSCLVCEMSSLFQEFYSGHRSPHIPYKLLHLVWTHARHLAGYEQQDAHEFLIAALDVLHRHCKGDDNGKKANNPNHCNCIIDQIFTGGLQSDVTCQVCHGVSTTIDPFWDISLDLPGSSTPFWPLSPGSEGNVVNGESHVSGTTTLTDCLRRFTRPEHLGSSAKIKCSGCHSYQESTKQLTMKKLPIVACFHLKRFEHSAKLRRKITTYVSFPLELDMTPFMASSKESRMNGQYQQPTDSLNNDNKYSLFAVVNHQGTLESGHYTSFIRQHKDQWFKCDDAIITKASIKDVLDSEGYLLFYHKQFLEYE
How it was run: as §1

USP24 = USP24 (UniProt Q9UPU5)
How it was run: as §1

USP25 = molecular target: T3, USP25 (UniProt Q9UHP3)
T3 sequence (whole entry): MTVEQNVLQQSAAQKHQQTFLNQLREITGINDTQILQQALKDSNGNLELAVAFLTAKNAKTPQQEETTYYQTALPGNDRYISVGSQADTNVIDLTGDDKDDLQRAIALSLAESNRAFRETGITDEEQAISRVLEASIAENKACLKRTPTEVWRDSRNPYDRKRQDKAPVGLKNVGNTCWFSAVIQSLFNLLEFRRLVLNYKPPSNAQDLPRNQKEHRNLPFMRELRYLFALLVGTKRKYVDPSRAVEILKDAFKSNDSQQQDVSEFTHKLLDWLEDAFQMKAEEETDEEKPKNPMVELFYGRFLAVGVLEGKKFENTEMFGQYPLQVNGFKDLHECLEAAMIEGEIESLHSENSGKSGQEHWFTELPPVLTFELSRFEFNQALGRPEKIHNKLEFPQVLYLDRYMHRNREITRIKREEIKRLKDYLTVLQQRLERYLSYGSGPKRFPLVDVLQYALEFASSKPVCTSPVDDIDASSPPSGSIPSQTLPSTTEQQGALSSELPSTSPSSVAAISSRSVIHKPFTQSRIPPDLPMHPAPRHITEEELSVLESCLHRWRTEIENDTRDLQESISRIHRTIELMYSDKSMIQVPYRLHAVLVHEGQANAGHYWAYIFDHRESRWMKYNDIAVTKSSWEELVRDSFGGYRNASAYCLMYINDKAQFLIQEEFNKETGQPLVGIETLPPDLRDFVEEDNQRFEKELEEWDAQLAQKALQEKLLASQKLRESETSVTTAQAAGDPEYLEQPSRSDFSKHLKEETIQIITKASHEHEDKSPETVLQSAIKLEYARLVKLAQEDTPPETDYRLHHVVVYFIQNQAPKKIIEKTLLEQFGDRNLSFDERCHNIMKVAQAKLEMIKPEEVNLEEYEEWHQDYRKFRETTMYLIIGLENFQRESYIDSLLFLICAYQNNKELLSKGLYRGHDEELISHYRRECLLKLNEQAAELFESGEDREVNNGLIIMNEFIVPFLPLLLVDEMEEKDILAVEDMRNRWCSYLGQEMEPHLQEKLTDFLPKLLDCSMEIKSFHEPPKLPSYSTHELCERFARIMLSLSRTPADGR
How it was run: as §1

USP28 = molecular target: T4, USP28 (UniProt Q96RU2)
T4 sequence (whole entry): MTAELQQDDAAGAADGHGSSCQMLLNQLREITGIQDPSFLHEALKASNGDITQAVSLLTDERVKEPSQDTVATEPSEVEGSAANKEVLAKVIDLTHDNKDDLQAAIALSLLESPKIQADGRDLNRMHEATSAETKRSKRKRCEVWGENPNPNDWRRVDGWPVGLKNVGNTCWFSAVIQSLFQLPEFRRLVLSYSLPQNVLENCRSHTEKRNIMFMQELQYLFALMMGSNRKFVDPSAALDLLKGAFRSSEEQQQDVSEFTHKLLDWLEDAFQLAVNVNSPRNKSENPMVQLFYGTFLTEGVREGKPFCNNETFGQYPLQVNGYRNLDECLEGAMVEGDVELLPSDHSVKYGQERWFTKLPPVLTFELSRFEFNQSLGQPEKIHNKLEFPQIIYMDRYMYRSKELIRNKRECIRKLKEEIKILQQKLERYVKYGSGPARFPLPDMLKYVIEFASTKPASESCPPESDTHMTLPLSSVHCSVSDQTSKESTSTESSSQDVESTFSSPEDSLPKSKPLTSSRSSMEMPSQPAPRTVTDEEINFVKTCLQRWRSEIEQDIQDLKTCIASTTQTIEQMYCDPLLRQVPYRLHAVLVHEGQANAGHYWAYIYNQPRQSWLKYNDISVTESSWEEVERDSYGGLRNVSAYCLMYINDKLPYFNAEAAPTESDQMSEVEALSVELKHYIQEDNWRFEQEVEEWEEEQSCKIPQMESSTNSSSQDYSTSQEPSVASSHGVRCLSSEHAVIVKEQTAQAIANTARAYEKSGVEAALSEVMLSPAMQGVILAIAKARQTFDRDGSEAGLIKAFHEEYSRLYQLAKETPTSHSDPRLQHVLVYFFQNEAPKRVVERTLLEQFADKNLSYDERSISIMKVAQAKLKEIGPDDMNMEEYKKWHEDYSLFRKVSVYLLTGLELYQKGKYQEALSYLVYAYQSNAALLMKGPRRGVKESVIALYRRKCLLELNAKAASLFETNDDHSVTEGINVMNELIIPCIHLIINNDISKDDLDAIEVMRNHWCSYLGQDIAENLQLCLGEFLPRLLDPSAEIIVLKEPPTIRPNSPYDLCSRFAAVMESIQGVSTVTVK
How it was run: as §1

Measured: log2 ratio of Biotin-Ahx-Ub-VS probe labelling

USP24, sequence (Q9UPU5 whole entry): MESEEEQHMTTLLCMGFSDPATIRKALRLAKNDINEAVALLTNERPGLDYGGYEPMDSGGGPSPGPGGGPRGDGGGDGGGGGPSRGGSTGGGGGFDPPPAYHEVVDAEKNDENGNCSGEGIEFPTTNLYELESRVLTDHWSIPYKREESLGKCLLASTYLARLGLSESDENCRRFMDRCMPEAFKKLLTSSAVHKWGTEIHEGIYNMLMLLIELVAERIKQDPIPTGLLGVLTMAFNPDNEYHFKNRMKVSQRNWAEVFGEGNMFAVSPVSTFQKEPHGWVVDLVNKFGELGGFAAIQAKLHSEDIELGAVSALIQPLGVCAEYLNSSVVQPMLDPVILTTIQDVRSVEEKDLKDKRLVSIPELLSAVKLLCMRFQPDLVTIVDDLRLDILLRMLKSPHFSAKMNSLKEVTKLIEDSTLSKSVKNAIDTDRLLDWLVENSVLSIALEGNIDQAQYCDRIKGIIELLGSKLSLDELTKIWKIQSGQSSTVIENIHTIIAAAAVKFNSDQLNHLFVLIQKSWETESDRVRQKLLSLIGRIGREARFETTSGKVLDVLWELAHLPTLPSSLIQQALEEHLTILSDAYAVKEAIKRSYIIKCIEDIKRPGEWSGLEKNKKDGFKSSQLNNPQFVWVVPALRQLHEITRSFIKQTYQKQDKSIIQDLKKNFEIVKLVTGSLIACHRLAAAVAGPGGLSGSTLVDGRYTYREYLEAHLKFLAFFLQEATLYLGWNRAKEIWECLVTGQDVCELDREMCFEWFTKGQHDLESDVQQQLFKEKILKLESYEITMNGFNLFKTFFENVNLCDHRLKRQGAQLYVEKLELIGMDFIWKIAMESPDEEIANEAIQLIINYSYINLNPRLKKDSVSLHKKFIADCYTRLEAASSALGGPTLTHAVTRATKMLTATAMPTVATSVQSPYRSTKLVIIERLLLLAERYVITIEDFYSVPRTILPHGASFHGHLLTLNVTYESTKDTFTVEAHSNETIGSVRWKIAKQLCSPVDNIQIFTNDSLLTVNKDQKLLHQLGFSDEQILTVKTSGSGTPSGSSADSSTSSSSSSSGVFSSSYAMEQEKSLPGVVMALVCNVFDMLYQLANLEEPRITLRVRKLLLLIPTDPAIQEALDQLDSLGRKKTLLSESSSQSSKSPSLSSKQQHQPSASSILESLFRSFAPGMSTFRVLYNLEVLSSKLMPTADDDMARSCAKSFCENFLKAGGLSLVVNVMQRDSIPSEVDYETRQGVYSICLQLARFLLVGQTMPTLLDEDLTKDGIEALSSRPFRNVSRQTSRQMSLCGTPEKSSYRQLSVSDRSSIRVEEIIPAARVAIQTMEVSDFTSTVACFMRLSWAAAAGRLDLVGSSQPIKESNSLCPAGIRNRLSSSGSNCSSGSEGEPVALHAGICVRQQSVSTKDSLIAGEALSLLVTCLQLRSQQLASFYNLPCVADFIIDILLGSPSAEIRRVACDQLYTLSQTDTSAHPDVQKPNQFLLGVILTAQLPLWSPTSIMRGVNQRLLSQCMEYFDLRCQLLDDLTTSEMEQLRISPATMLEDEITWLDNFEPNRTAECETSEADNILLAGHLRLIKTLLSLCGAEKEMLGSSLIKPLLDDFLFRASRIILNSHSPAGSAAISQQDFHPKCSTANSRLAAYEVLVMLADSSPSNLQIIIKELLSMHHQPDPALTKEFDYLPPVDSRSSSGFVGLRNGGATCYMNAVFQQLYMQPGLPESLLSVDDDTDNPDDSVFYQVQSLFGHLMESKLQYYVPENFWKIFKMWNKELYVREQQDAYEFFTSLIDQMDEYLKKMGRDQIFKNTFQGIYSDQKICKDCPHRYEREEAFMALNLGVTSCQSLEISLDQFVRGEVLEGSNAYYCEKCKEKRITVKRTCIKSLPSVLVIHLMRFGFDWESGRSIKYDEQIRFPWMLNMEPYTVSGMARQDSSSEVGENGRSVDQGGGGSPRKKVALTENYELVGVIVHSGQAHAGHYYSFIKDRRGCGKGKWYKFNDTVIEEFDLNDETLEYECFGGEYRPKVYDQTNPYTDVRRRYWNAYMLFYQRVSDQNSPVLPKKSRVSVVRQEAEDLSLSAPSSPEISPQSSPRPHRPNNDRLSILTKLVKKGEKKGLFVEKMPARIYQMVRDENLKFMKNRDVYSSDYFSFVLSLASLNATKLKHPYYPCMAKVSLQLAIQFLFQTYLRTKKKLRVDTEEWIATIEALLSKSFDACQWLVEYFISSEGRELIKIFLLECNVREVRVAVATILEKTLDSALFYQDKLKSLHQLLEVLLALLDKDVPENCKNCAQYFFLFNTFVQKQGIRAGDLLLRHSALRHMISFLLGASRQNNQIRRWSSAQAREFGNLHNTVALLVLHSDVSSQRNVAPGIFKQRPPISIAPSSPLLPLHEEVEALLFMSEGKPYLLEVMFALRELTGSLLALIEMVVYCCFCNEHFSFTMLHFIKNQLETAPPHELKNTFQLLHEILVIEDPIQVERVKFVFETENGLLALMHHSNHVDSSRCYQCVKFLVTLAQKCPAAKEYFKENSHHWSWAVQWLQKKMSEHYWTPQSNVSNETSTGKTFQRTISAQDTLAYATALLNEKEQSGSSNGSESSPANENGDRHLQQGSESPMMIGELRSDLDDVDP

Cc1n[nH]c(=O)c2c(NC(=O)CCl)oc(C)c12
inactive: USP19 -0.168 | USP22 -0.281 | USP24 -0.0362 | USP25 0.114 | USP28 -0.11
